Rows were chosen to be rich in hits. Some 1.6% of all compounds tested hit in one or more screens of this group.
NFkB transloc pot = enhancers of NFkB p65 translocation in HUVEC – imaging, IL-1B stimulus, high-content imaging, primary screen; HUVEC IL-1B NFkB p65 nuclear translocation imaging; activation, % at 2 µM; 94,000 tested, 0.3% active; AID 819, 2007;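 active = activation above 40%, about the mean plus 3 SD, also judged a hit on visual image review; inconclusive = activation above 40% but not a hit on visual review; inactive = activation not above 40% and no visual hit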;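 also: percent activation is computed from the nuclear over cytoplasmic p65 intensity ratio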
E-sel TNF inh = E-selectin induction blockers in HUVEC – imaging, immunofluorescence, high content, primary screen. inhibition, % at 2 µM. 120,000 tested, 0.71% active. HUVEC TNFa-induced E-selectin immunofluorescence;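 active = inhibition above the batch mean plus 3 SD, and confirmed as a hit on visual image review, cut at about 43% in these data; inconclusive = passes the inhibition cutoff but fails visual image review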;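 also: 0% = TNF-stimulated DMSO wells and 100% = unstimulated control wells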
IL1B NFkB inh = inhibitors of IL-1B driven NFkB p65 nuclear import, primary screen, imaging, HUVEC, IL-1B stimulus, high-content imaging; HUVEC IL-1B NFkB p65 nuclear translocation imaging; inhibition, % at 2 µM; 94,000 tested, 0.43% active;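 active = inhibition above about 30% together with a positive call from visual inspection of the well image, limit read from the data; inconclusive = inhibition above a set limit but visual check negative; inactive = inhibition not above a set limit, visual check negative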;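 also: nuclear over cytoplasmic p65 intensity ratio measured by imaging; 0% = IL-1B stimulated DMSO wells and 100% = unstimulated DMSO wells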
VCAM1 TNFa inh = inhibitors of TNFa-induced VCAM1 expression, primary screen, imaging, HUVEC, TNFa stimulus, immunofluorescence | 95,000 tested, 0.48% active | inhibition, % at 2 µM | HUVEC TNFa-induced VCAM-1 immunofluorescence, high-content imaging;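 active = inhibition above the batch mean plus 3 SD, with images confirmed as a hit by eye, cut at about 37% in these data; inconclusive = inhibition above that limit but hit not confirmed in images; inactive = inhibition not above that limit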;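 also: 0% = TNF-stimulated DMSO wells and 100% = unstimulated control wells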
IL1B cytotox = cytotoxicity in IL-1B stimulated HUVEC, primary screen, cytotoxicity control for IL-1B NFkB translocation project, imaging, Hoechst nuclear count, IL-1B stimulus; HUVEC cell count loss; cell count reduction, % at 2 µM; 94,000 tested, 0.41% active;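 active = cell count reduction more than 3 SD above the screen-wide mean, cut at about 70% in these data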;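 also: normalized per plate to untreated control cells as the no-loss baseline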
HUVEC tox TNFa = cytotoxicity in TNFa-stimulated HUVEC, primary screen, cytotoxicity control for VCAM1 expression modulator project, imaging, Hoechst nuclei count. cell count reduction, % at 2 µM. HUVEC TNFalpha-stimulated, Hoechst cell count. 93,000 tested, 0.17% active;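 active = cell count reduction exceeding the screen mean by over 5 SD, scaled to untreated wells per plate, cut at about 78% in these data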;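 also: cells counted after 24 h of TNF alpha exposure following the 1 h pretreatment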
* marks the source's active call; other numbers are inactive results; ? = inconclusive; . = no result given.

SMILES | NFkB transloc pot | E-sel TNF inh | IL1B NFkB inh | VCAM1 TNFa inh | IL1B cytotox | HUVEC tox TNFa
CN(Cc1ccccc1)C(=S)NC(=O)C1CCCCC1 | . | 93* | . | . | . | .
CCC(C)[C@@H](NC(=O)OC(C)(C)C)c1nnc(S(=O)(=O)Cc2cccc(C)c2)o1 (some centres undefined) | -2 | . | 2 | 42* | -24 | -9
Cc1cc(C)n2nc(SCC(=O)c3c(N)n(CC(C)C)c(=O)n(C)c3=O)nc2n1 | . | -15 | . | . | . | .
N#Cc1cc2sc3nc4ccccc4n3c2cc1C#N | -6 | -4 | 6 | 7 | 14 | -24
CO/N=C/C(=N\Nc1ccc(C)cc1)C(=O)c1ccc(OC)cc1 | -3 | 6 | 3 | 40* | 24 | 24
Cc1cc(C)n(-c2nc3ccccc3nc2N2CCCCCC2)n1 | -1 | 5 | 1 | -5 | -2 | -15
NC(=O)CC(NC(=O)OCc1ccccc1)C(=O)O (centres undefined) | 0 | -6 | 0 | 3 | -11 | -22
O=C(CC1Nc2c3ccccc3nc(=S)n2C1=O)NC1CCCCC1 (centres undefined) | . | -20 | . | . | . | .
Cc1c(Cl)cccc1NC(=O)CN1CCC(C(O)(c2ccccc2)c2ccccc2)CC1 | -49 | -41 | 49* | 11 | -9 | 14
Cc1[nH]c2ccccc2c1Cc1n[nH]c(=S)o1 | 46* | 10 | -46 | 12 | 13 | -30
CCOc1ccc(-n2nc(C(=O)N3CCN(CC)CC3)c3ccccc3c2=O)cc1 | . | 66* | . | -6 | . | 8
O=C(O)c1ccc(-c2ccc(Cl)cc2Cl)o1 | 9 | 61* | -9 | -18 | 11 | 0
Cc1ccc(-c2cc(N)n(-c3ccccc3)n2)cc1 | -67 | . | 67* | -1 | -18 | -9
Cn1c(C(=O)NCCCN2CCCCCC2)cc2c(=O)n(C)c3ccccc3c21 | -1 | . | 1 | 9 | 22 | 12
N#CCCN(C(=S)NC(=O)c1ccco1)c1ccccc1F | . | -36 | . | . | . | .
Cc1cccc(N(CC(=O)NC2CCCC2)C(=O)c2cc3cc4cccc(C)c4nc3s2)c1C | 0 | 36 | 0 | 8 | -38 | -31
O=[N+]([O-])c1cc2c(cc1Br)CCN2 | . | 1 | . | . | . | .
CCc1ccc(S(=O)(=O)NCCc2cn3cccc(C)c3n2)s1 | . | -19 | . | . | . | .
Cn1nc(-c2ccccc2)c(CO)c1Oc1ccc(F)cc1 | . | 0 | . | . | . | .
Cc1cccc(C(=O)Oc2ccccc2C2C[C@]3(C)CC(=O)NC3N2C(=O)c2cccc(C)c2)c1 (some centres undefined) | 9 | -15 | -9 | ? | 13 | 100*
CCNC(=O)CN(Cc1ccccc1)S(=O)(=O)c1ccccc1 | -35 | . | 36* | 5 | 10 | -3
COc1ccc(NC(=O)CN(C)CC(=O)Nc2ccccc2SC)cc1 | . | 70* | . | . | . | .
O=C(CN1C(=O)C2CCc3[nH]c4ccccc4c3C2C1=O)N1CCCC1 (centres undefined) | -7 | . | 7 | 68 | 0 | 86*
CC(=O)N1CCC(N(CCN2CCOCC2)C(=S)Nc2ccc(C)c(C)c2)CC1 | . | 6 | . | . | . | .
CN(CC(=O)NCc1ccncc1)S(=O)(=O)c1ccccc1 | 4 | 14 | -4 | 2 | -5 | -14
SMILES | NFkB transloc pot | E-sel TNF inh | IL1B NFkB inh | VCAM1 TNFa inh | IL1B cytotox | HUVEC tox TNFa
COc1ccc(/C=C/C2=CCN(Cc3ccc(OC)cc3)CC2)cc1 | . | -19 | . | . | . | .
CCOC(=O)c1cc(-c2ccccc2)sc1NC(=S)Nc1cccc(C)n1 | 4 | 54* | -4 | 4 | -30 | 4
C=CCNc1cc(N2CCCC2)ccc1[N+](=O)[O-] | . | -77 | . | . | . | .
CCOC(=O)N1CCC(NC(=O)c2ccc(CS(=O)(=O)c3ccc(OC)cc3)o2)CC1 | -6 | . | 6 | 85* | -28 | -32
c1ccc2oc(-c3ccc4nc[nH]c4c3)nc2c1 | -52 | 6 | 52* | -14 | -31 | -7
Cc1cc(OCC(=O)Nc2ccncc2)c(C)cc1Br | 1 | 66* | -1 | -3 | 8 | -23
Cc1ccccc1C(=O)Nc1ccccc1-n1cccc1 | 40* | -14 | -40 | -35 | 0 | -3

Bioassay records (PubChem BioAssay)
